Bioassay records: PubChem BioAssay, National Center for Advancing Translational Sciences (NCATS)
This is a sample that favours compounds with a hit; in the whole collection about 12% have one here.
L3MBTL1 inh – qHTS Assay for the Inhibitors of L3MBTL1; Lethal(3)malignant brain tumor-like protein 1 (Homo sapiens), Q9Y468; AlphaScreen L3MBTL1–H3K9me1 peptide binding; Potency, µM (series often up to 57.1 µM), for inactives: at the highest dose activity, negative = inhibition, usual class: inhibitors; 230,000 tested, 0.66% active; AID 485360, 2010; further: on the % scale 0 is the no-effect control and ±100 the full control effect; nearly all actives have a fitted effect of over 60% in size
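Read-out is AlphaScreen signal from streptavidin donor and nickel chelate acceptor beads (10 ug/mL final each) bridging L3MBTL1 (50 nM) and biotinylated K9-monomethylated H3(1-15) peptide (75 nM), after 30 min compound exposure at room temperature.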
Sfp inh – qHTS Assay for Inhibitors of Bacillus subtilis Sfp phosphopantetheinyl transferase (PPTase) | Biochemical Sfp PPTase activity, qHTS | Potency, µM, without a hit: largest response in the series, negative = inhibition, hits mostly inhibitors | 310,000 tested, 3.5% active;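 further: the enzyme is Sfp with the accession as filed and its product quenches rhodamine fluorescence; 0% = enzyme reaction without inhibitor and -100% = no enzyme wells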
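Compounds were incubated with enzyme (final 15 nM) for 15 min at room temperature before substrate addition started the reaction. Fluorescence at 525 nm excitation, 598 nm emission was recorded immediately and after 30 minutes.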
HP1b binding inh – HTS for Inhibitors of HP1-beta Chromodomain Interactions with Methylated Histone Tails; AlphaScreen HP1-beta / biotin-H3K9me3 peptide binding; Chromobox protein homolog 1 (Homo sapiens), P83916; 390,000 tested, 0.56% active; Potency, µM (series often up to 114 µM), inactives show at the highest dose activity change, negative = inhibition, most hits filed as inhibitors; AID 540317, 2011; further: nearly all actives have a fitted effect of over 70% in size
Target sequence (P83916 whole entry, looked up): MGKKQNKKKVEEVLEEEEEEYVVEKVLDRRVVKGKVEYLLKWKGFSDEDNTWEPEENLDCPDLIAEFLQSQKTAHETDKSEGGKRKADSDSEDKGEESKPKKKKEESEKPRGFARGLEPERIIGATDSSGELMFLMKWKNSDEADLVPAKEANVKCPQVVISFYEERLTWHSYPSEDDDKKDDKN
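Compound inhibition of the preformed complex between 50 nM HP1-beta and 50 nM biotinylated H3K9me3 peptide was read by AlphaScreen. Buffer was PBS pH 7.4 with 0.01% Tween-20. Incubations ran 30 min at room temperature, with 10 ug/mL donor/acceptor beads.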
BAZ2B block – qHTS Assay for Inhibitors of BAZ2B; Bromodomain adjacent to zinc finger domain protein 2B (Homo sapiens), Q9UIF8; AlphaScreen BAZ2B-H3K14Ac peptide displacement; Potency, µM (series often up to 114 µM), for the others: top-dose activity change, negative = inhibition, most hits filed as inhibitors; 360,000 tested, 4.4% active; AID 504333, 2011; further: on the % scale 0 is the no-effect control and ±100 the full control effect; nearly all actives have a fitted effect of over 60% in size
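In this displacement format the biotinylated H3(5-23) peptide acetylated at Lys14 serves as ligand at 50 nM, with BAZ2B at 50 nM in PBS pH 7.4 containing 0.01% Tween-20. Donor and acceptor beads are 10 ug/mL final.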
JMJD2A Tudor inh – qHTS Assay for Inhibitors of JMJD2A-Tudor Domain; AlphaScreen JMJD2A-Tudor / H3K4me3 peptide binding; AID 504339, 2011; 390,000 tested, 4.4% active; Lysine-specific demethylase 4A (Homo sapiens), O75164; Potency, µM (doses to about 114 µM), for the others: at the top dose activity change, negative = inhibition, most hits filed as inhibitors; further: on the % scale 0 is the no-effect control and ±100 the full control effect; nearly all actives have a fitted effect of over 50% in size
G9a block – qHTS Assay for Inhibitors of Histone Lysine Methyltransferase G9a. Histone-lysine N-methyltransferase EHMT2 (Homo sapiens), Q96KQ7. G9a H3K9 monomethylation, AlphaScreen, 2 h. Potency, µM (series often up to 102 µM), for the others: top-dose activity, negative = inhibition, most hits filed as inhibitors. 350,000 tested, 8.8% active; further: on the % scale 0 is the no-effect control and ±100 the full control effect; nearly all actives have a fitted effect of over 75% in size
Target sequence (Q96KQ7 913-1193 limits assumed): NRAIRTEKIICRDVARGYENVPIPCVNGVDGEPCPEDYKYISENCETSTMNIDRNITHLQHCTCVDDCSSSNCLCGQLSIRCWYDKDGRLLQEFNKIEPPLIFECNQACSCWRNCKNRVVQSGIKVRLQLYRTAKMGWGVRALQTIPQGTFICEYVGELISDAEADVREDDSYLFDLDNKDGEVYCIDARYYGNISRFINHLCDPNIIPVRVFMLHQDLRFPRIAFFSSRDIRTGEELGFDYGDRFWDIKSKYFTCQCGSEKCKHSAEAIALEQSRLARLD
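Compounds were preincubated with 20 nM G9a for 15 min, after which biotinylated H3K9 peptide (500 nM) and SAM (20 uM) started a 2 h room-temperature reaction. Monomethylated product was quantified by antibody-based AlphaScreen chemiluminescence.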
An asterisk follows results filed as active; ? = inconclusive; . = no result given; [ ] = remark or other dose. The call rests on the fitted dose curve; in most records, active means well fitted curve in the direction sought with a large enough effect; inconclusive means small, poorly fitted or top-dose-only effect, or another doubt; inactive means no such curve, though single readings can be large; an effect the other way counts as inactive or inconclusive. Potency means the concentration at half of the fitted maximal effect.

SMILES	L3MBTL1 inh	Sfp inh	HP1b binding inh	BAZ2B block	JMJD2A Tudor inh	G9a block
C=CCOC(=O)NC(CC(=Nc1ccc(OC)cc1)C(=O)OC)c1ccccc1 (configuration not stated)	.	-24.3%	.	.	.	.
Cc1ccc(NC(=O)CC(N)=S)cc1	.	?	14.4%	-1.3%	8.91µM*	.
CC(C)(C)Nc1nc(-c2ccc3c(c2)CCN3C(=O)C2CC2)cs1	.	-22.5%	?	?	?	39.8µM*
CCCCOc1ccc(-c2csc(N)n2)cc1[N+](=O)[O-]	-8.2%	39.8µM*	-10.7%	?	-19.3%	8.91µM*
CC1CCN(C(=O)CCc2ccc(Oc3cc([N+](=O)[O-])cc([N+](=O)[O-])c3)cc2)CC1	?	?	44.7µM*	28.2µM*	12.6µM*	?
COc1ccc(-c2ccc3c(N)c(C(=O)NC(C)C)sc3n2)cc1OC	29.4%	?	76.5%	-0.7%	23.5%	-43.7%
CCCCc1nn2c(=O)cc(COC(=O)CNC(=O)c3ccccc3C)nc2s1	.	.	7.8%	-28.2%	-10.7%	25.7%[59 µM]
COc1ccccc1-c1noc(-c2ccc(N(C)Cc3ccccc3)c([N+](=O)[O-])c2)n1	.	.	5.1%	-12.6%	-23.8%	?
O=S(=O)(Nc1ccc(N=Nc2ccc(O)c3ccccc23)cc1)c1ccccc1	?	?	39.8µM*	39.8µM*	25.1µM*	?
CC(=O)Nc1nonc1-c1nnc(SCC(=O)Nc2ccccc2Cl)n1C	.	.	8.0%	1.8%	-10.6%	5.4%[59 µM]
CC(C)OC(=O)CC1C(=O)NCCN1C(=S)NC(=O)c1ccc(F)cc1 (configuration not stated)	0.0%	-25.2%	41.4%	-19.9%	-13.9%	39.8µM*
CN(Cc1ccccc1)C(=O)COC(=O)c1cc(S(=O)(=O)N(C)C)ccc1N1CCCC1	-3.2%	.	21.9%	-18.8%	-11.9%	50.1µM*
CC(C)(C)C(=O)[C@@H]1[C@@H]2C(=O)N(c3ccc4c(c3)OCCO4)C(=O)[C@@H]2C2c3ccccc3C=CN21 (some centres not stated)	-2.2%	-14.8%	?	?	?	8.91µM*
COc1ccc(-c2noc(CNC(=O)c3ccccc3Br)n2)cc1	.	.	53.0%	-3.4%	-7.6%	-1.8%[59 µM]
O=C(CCCN1C(=O)/C(=C/c2ccc(F)cc2)SC1=S)NCCCn1ccnc1	.	-2.9%	?	22.4µM*	?	?
O=C(Nc1nnc(-c2ccco2)o1)C1CCCCC1	?	-1.9%	33.9%	?	89.1µM*	?
O=C1NCCN1Cc1ccccc1F	-23.1%	3.6%	11.6%	-37.2%	-4.4%	44.7µM*
CCOc1ccc(CCNC(=O)c2ccc(C)c(-n3cnc4cccnc43)c2)cc1	.	.	40.4%	-13.7%	3.8%	?
COc1cccc(/C=N/Nc2nnc(C)n2N)c1O	.	7.2%	41.6%	5.3%	?	13.7%
Cc1ccc(/C=C2/C(=O)c3ccc(C(=O)O)cc3C2=O)o1	1.58µM*	12.6µM*	70.8µM*	11.2µM*	28.2µM*	.
Cn1c(=O)c2cc(S(=O)(=O)NC(C(=O)Nc3cccnc3)c3ccccc3)ccc2n(C)c1=O (configuration not stated)	.	-6.7%	43.4%	8.5%	-12.4%	8.91µM*
Cc1c(C(=O)NC(=S)NCc2cccnc2)cccc1[N+](=O)[O-]	.	-13.8%	1.4%	-6.5%	-12.5%	.
Cc1[nH]n(-c2ccccc2)c(=O)c1C=Nc1ccc2[nH]c(=O)[nH]c2c1	5.0%	10.4%	24.3%	1.9%	-2.1%	?
Cc1[nH]c2ccccc2c1C1(O)C(=O)N(Cc2ccccc2)c2ccc(Cl)cc21 (configuration not stated)	.	.	-10.9%	?	?	?
Cc1cccc(C(=O)Nc2nnc(C3=COCCO3)o2)c1	?	-3.9%	22.6%	7.94µM*	39.8µM*	7.1%
SMILES	L3MBTL1 inh	Sfp inh	HP1b binding inh	BAZ2B block	JMJD2A Tudor inh	G9a block
CNc1nc(-c2ccc3c(c2)CCN3C(=O)c2ccccc2C)cs1	-16.2%	?	?	50.1µM*	?	22.4µM*
O=C(O)C(Oc1ccc2ccc(=O)oc2c1)c1ccccc1 (configuration not stated)	.	-14.9%	.	.	.	.
O=C1SC(Nc2ccccc2)C(=O)N1c1ccccc1 (configuration not stated)	.	.	25.2%	.	-11.6%	.
Cn1nccc1C(=O)N1CCN(c2cccc(C(F)(F)F)c2)CC1	.	16.7%	37.9%	-27.9%	-16.4%	70.8µM*
Nc1nc(SCC(=O)N2N=C3/C(=C\c4ccco4)CCCC3C2c2ccco2)n[nH]1 (configuration not stated)	.	.	-10.1%	.	?	.
COc1cc(C(=O)N/N=C(\C)c2ccccn2)cc(OC)c1OC	.	6.3%	19.6%	-16.9%	-19.0%	63.4%
Cc1c(NCc2ccncc2)cccc1C(=O)O	-1.9%	15.9%	52.2%	5.8%	-23.7%	?
c1ccc(-c2nccc(-c3ccc4c(c3)OCO4)n2)cc1	.	-8.5%	159.7%	66.2%	83.6%	179.1%
O=C(c1sc2cc([N+](=O)[O-])ccc2c1Cl)N1CCCCC1	-11.5%	-3.7%	?	?	?	?
CCn1ccnc1CN1CCc2c([nH]c3ccccc23)C1C1CCCCC1 (configuration not stated)	-18.0%	-10.1%	-15.5%	35.5µM*	14.1µM*	44.7µM*
Cc1ccc(Cl)cc1N1CCN(S(=O)(=O)c2cn(C)cn2)CC1	.	11.9%	16.3%	-1.0%	-14.1%	-0.4%
COc1cccc(CNC(=O)c2cc3c(=O)oc4ccc(C)cc4c3s2)c1	.	.	39.6%	-19.2%	-8.1%	8.4%[59 µM]
Cc1ccc(-n2[nH]c(C)c(/C=N/c3cccc(C)n3)c2=O)cc1	-2.0%	9.9%	29.8%	-24.4%	-19.1%[11.4 µM]	50.1µM*
CC(Sc1ncnc2sc(-c3ccccc3)cc12)C(N)=O (configuration not stated)	.	-13.7%	26.0%	79.4µM*	-21.5%	.
CCOc1ccc(N(Cc2cc3cc(C)ccc3[nH]c2=O)C(=O)c2cccc(Cl)c2)cc1	.	.	15.9%	-6.6%	-6.2%	-4.2%[59 µM]
O=C(Nc1nnc(-c2ccco2)s1)C1CCCCC1	-1.2%	50.1µM*	58.0%	50.1µM*	-28.0%	14.2%[59 µM]
